Measured values reported in PMC4336329 (PLoS ONE, 2015).
Hit rate of the full screen: of about 310,000 compounds, about 14,000 (4.5%) showed an effect of 50% or more. Effects have a minus sign here. The entries come from a sample that favours strong results as a whole.

These compounds were tested against human ether-à-go-go-related gene (hERG) potassium channel (human, UniProt Q12809) (assay: primary screen, population patch clamp on CHO cells stably expressing hERG; higher = less effect of the substance).
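Further: peak tail current of the secondary pulse compared with the same well before compound.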

human ether-à-go-go-related gene (hERG) potassium channel, sequence (Q12809 whole entry, looked up): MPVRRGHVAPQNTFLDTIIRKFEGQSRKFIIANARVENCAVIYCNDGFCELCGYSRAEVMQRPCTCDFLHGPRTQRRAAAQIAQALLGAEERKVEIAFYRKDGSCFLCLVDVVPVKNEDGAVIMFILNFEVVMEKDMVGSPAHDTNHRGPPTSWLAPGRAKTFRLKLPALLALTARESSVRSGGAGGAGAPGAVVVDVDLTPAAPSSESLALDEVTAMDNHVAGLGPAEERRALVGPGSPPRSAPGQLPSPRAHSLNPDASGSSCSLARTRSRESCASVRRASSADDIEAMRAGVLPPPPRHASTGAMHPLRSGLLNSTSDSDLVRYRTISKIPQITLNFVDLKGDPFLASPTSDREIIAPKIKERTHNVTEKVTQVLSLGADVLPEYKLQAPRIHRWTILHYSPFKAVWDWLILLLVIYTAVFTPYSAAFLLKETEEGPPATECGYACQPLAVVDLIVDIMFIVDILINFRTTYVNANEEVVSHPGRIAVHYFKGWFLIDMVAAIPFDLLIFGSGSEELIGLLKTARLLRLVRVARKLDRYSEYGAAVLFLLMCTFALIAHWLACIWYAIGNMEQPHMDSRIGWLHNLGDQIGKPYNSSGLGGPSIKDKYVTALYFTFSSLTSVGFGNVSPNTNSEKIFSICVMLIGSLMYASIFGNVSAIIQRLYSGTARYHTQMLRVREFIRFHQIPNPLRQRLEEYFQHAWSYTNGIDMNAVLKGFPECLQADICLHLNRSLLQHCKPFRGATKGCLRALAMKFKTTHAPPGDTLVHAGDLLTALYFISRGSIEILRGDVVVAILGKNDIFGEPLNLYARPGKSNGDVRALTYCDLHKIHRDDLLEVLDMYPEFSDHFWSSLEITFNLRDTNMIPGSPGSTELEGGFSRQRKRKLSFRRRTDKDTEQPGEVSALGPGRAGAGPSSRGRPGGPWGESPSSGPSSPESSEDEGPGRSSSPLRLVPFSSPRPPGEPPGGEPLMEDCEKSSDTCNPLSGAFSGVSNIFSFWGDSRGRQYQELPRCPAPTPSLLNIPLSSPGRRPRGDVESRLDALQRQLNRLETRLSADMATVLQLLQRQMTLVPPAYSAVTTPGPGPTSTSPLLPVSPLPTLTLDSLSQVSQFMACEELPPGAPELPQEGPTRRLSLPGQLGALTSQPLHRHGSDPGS

| SMILES | hERG current change (%, negative = inhibition) at 10uM [%] |
| --- | --- |
| CSc1ncccc1C(=O)OCC(=O)c1ccc(S(=O)(=O)N2CCCCC2)cc1 | 23.5 |
| COc1ccc(-c2c(C)nc(N)nc2-c2ccc(OCc3ccc(C)cc3)cc2O)cc1OC | 4.25 |
| Cc1nc2cc(-c3ccccc3)nn2c(C)c1CCC(=O)N1CCC2(CC1)OCCO2 | -47.2 |
| Cc1nonc1OCCN1CCN(c2ccc([N+](=O)[O-])cc2)CC1 | -98.3 |
| O=C1OC(Nc2ccccn2)c2ccccc21 (centres unmarked) | -5.61 |
| Cc1cc(OC2CCCCC2)nc(NCc2ccccc2)n1 | 1.82 |
| Nc1ccc(N=Nc2ccccc2O)c(N)c1 | 10.9 |
| CC(C)N(C(=O)c1sc2cc([N+](=O)[O-])ccc2c1Cl)C(C)C | -13.4 |
| Cn1c(SCc2ccc([N+](=O)[O-])cc2)nc2c(c1=O)SCC2 | -67.5 |
| COc1ccc(CN2CCSCC2)cc1C | 7.71 |
| N#CC1=C(N)SC(N)=C(C#N)C1CCc1ccccc1 | 26.4 |
| CC(C)c1ccc(N(CC(=O)N/N=C/c2ccc(OC3CSC3)cc2)S(=O)(=O)c2ccccc2)cc1 | 12.8 |
| Fc1ccc(Cn2nnnc2CN2CCN(C3CCCC3)CC2)cc1 | -49.1 |
| O=C(Nc1cccc(-c2ccc(N3CCOCC3)nn2)c1)c1ccc(Cl)cc1 | -3.12 |
| COc1ccc(-c2csc3[nH]c(=S)n(-c4ccccc4)c(=O)c23)cc1OC | 23.8 |
| Cc1ccc(N2C(=O)NC(=O)C(CCc3ccccn3)(Cc3ccc(F)cc3)C2=O)cc1 (centres unmarked) | 12.9 |
| CC(/C=N/Nc1ncc(C)c(=O)[nH]1)=C\c1ccccc1 | -53 |
| COc1ccc(-n2c(O)c(/C=N/n3cnnc3)c3ccccc3c2=O)cc1 | -1.22 |
| N#Cc1nc(COc2ccccc2F)oc1NCCCn1ccnc1 | -42.5 |
| S=C(NC1CCCCC1)N1CCn2cccc2C1c1cccnc1 (centres unmarked) | -8.63 |
| O=C(CCN1CCN(C/C=C/c2ccccc2)CC1)Nc1ccccc1F.O=C(O)C(=O)O | -75.1 |
| Cc1ccccc1-c1nnc(CS(=O)(=O)c2ccccc2)o1 | -19.2 |

| SMILES | hERG current change (%, negative = inhibition) at 10uM [%] |
| --- | --- |
| COc1ccc(-c2[nH]ncc2Oc2ccccc2OC)c(O)c1 | -11.3 |
| O=C(c1cc(=O)c2ccccc2o1)N1CCN(c2ccccc2F)CC1 | -15.3 |
| CCS(=O)(=O)Nc1cccc(-c2ccc3nnc(-c4cccnc4)n3n2)c1 | -4.03 |
| CC(C)N(CCNC(=O)COc1ccc2oc3c(c2c1)CCCC3)C(C)C | -73.3 |
| CCN1CCN(c2ccccc2NC(=O)C(C)Oc2ccc(C(C)=O)cc2)CC1 (centres unmarked) | -51.6 |
| CN(CCCNC(=O)CSc1cc(=O)n(C)c2cc(Cl)ccc12)Cc1ccccc1 | -63.5 |
| c1ccc(CN2CCC(Nc3nc(-c4ccccc4)nc4ccccc34)CC2)cc1 | -20.5 |
| CCCCNC(=O)/C=C/c1ccc(S(=O)(=O)Nc2ccc(OC)cc2)cc1 | 3.52 |
| Cc1nc2ccccc2c2oc(C(=O)N3CCN(C(=O)c4ccco4)CC3)cc12 | -46.7 |
| COc1cccc(N(CC(=O)NCC2CCCO2)C(=O)CNS(=O)(=O)c2ccccc2)c1 (centres unmarked) | 23.1 |
| Cc1ccc(CN2C(=O)N/C(=C/c3ccc(-c4ccc(C(=O)O)cc4)o3)C2=O)cc1 | 0.0417 |
| CC(=O)Nc1cccc(NC(=O)CSc2nnc3ccc(-c4ccncc4)nn23)c1 | -17.8 |
| COc1ccc(CN2CC(C(N)=O)Oc3ccccc32)cc1F (centres unmarked) | 3.16 |
| CN=C1S/C(=C\c2cn(CC(=O)OC)c3ccccc23)C(=O)N1C | 7.11 |
| COC(=O)c1ccc([C@@H]2C[C@H]3CN(Cc4cccnc4)C(=O)[C@]34CCCN24)cc1 | -1.19 |
| Clc1ccc(C(c2ccccc2)N2CCN(c3ccccn3)CC2)cc1 (centres unmarked) | -5.64 |
| CCOC(=O)c1cnc2ccc(C)cc2c1NCCN1CCOCC1.Cl | -65.7 |
| Cc1ccccc1-c1cc2nc(C)c(Cl)c(=O)n2[nH]1 | -8.26 |
| O=C(COC(=O)C1CC(=O)N(c2nc(-c3ccccc3)cs2)C1)c1ccccc1 (centres unmarked) | 26.9 |
| Clc1cccc(OCCN2CCOCC2)c1.O=C(O)C(=O)O | -2.27 |
| O=[N+]([O-])c1ccccc1-n1cnc2ccccc21 | -18.2 |
| COc1ccc(CCNC(=O)C(=O)NCC2CCCO2)cc1OC (centres unmarked) | 3.13 |
